Here are results for 12 compounds from PubChem BioAssay (EPA / NIEHS).

Broadly, the AC50 is the concentration giving half of the maximal activity seen.

The source made the active and inactive calls. The calls were made as follows: active = hit-call score of the fitted dose curve at least 0.9, where 1 is the maximum; inactive = score below 0.9.

The experiment is described as follows: CCTE_Mundy_HCI_Cortical_NOG_BPCount: CCTE's Neurite Outgrowth Assay in rat cortical cells for Branch Point Count, Mundy Lab (AID 2284237).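 As to AC50: branch points counted about two days after chemical exposure.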 As to the method: CCTE_Mundy_HCI_Cortical_NOG is a multiplexed, cell-based-readout assay that uses rat primary cortical cells with measurements taken at 50.33 hours after chemical dosing in a microplate: 96-well plate.CCTE_Mundy_HCI_Cortical_NOG_BPCount is one of four components of the CCTE_Mundy_HCI_Cortical_NOG assay. It measures neurite outgrowth related to the number of branch points using High Content Imaging of fluorescently labelled markers.[…] Using a type of morphology reporter, loss -of-signal activity can be used to understand developmental effects.
Exposure starts 2 hours post-plating by adding 10 ul of the working solution to 90 ul of media in the wells for a 1/10 dilution. Forty-eight hours after chemical treatment cells are fixed by direct addition of 100 ul of warm (37C) Dulbecco's phosphate buffered saline (DPBS) fixative solution containing 8% paraformaldehyde, 8% sucrose, and 0.1% of 3 mg/ml Hoechst 33342 into each well. Primary antibodies are prepared by dilution in Immunocytochemical Staining Buffer (ISB), 10X Dulbecco's PBS, 0.1% Saponin, 5% Bovine Serum Albumin, 0.5% NaN3 (Sodium Azide) and betaIII-tubulin (rabbit anti-betaIII-tubulin, 1:800) followed by Alexa Fluor-488 secondary (1:500) to label neuronal cell bodies and neurites. A Cellomics ArrayScan VTi HCS Reader is used for automated image acquisition and analysis of neurite outgrowth.
On to `CCC[CH2][Sn]([Cl])([CH2]CCC)[CH2]CCC`, for which the AC50 is 88.6 nM (active). For `CN(C)[C@@H]1C(=O)C(C(N)=O)=C(O)[C@@]2(O)C(=O)C3=C(O)c4c(O)cccc4[C@@](C)(O)[C@H]3C[C@@H]12`, the compound was called inactive. Consider `COC(=O)Nc1nc2ccccc2[nH]1`, for which the AC50 is 3980 nM (active).

Regarding `ClC1=C(Cl)C2(Cl)C3C(Cl)C=CC3C1(Cl)C2(Cl)Cl` (configuration not stated), the AC50 was 12200 nM (active).

Turning to `COP(=S)(OC)SCN1C(=O)c2ccccc2C1=O`, the outcome was inactive.

On to `Nc1cc(Cl)cc(C(=O)O)c1Cl`, for which the compound was called inactive.

On to `[O-][Cl+]O`, for which the result was inactive. With `OCCOCCO`, the outcome was inactive. Regarding `CC(C)(C)C(O)(CCc1ccc(Cl)cc1)Cn1cncn1` (configuration not stated), the AC50 was 162 nM (active).

With `CNC(=O)Oc1cccc2c1OC(C)(C)C2`, the result was inactive. Turning to `CCCCOC(=O)c1ccccc1C(=O)OCc1ccccc1`, the compound was classed as inactive. As to `CC(C)COC(=O)c1ccccc1C(=O)OCC(C)C`, the call was inactive.
